Compound activity (PubChem)
HBB splicing – alters splicing of the hemoglobin beta chain | HBB splicing reporter cell assay, activation; EGFP reporter with mutant IVS2-654 intron; response scale: normalised to 500 nM splice-correcting PNA | 0.06% of 65,000 active | Potency, µM (doses to about 46.1 µM), for the others: at the top dose activation, most hits filed as activators; further: potency means the concentration at half of the fitted maximal effect; 0% is about no effect
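Compounds were applied for 2 days to HeLa EGFP-654 cells, 500/well in Optimem with 2% FCS. The reporter's EGFP is disrupted by mis-splicing of beta-globin intron IVS2-654. Readout: summed well GFP fluorescence from 488 nm laser scanning; reference was 500 nM antisense […] 654 PNA.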
UbGFP stabilizer – inhibits proteasome, raising ubiquitin-GFP reporter fluorescence. AID 526. 67,000 tested, under 10 active. Potency, µM (doses to about 45.9 µM), for the others: at the highest dose activation (GFP accumulation), most hits filed as activators. Ubiquitin-GFP reporter cells, proteasome inhibition, GFP fluorescence; response scale: untreated = 0%, 10 µM MG-132 = 100%; active means well fitted activation curve with a large enough effect, not every such curve was filed as active; inconclusive means small, poorly fitted or top-dose-only effect, or another doubt; inactive means no such curve, though single readings can be large or run the other way; further: potency means the concentration at half of the fitted maximal effect
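U2OS cells expressing ubiquitin(G76V)-GFP, seeded overnight in 0.5% FBS medium, then treated 4 hr at 37 C across 46 uM to 2.9 nM. GFP-positive cells counted by laser cytometry (488 ex/515 em); %activity scaled between basal and 10 uM MG-132.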
USP2a inh – inhibitors of human ubiquitin-specific protease USP2a; AID 927; Potency, µM (titrated, usually from 38.3 µM), inactives show top-dose activity change, negative = inhibition, actives largely listed as inhibitors; USP2a enzymatic assay, qHTS inhibition; 0.1% of 60,000 active; O75604; further: potency means the concentration at half of the fitted maximal effect; nearly all actives have a fitted effect of over 60% in size
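Coupled readout: USP2-cleaved Ub-PLA2 (20nM final) turns over NBD C6-HPC (20uM final), Ex 460nm/Em 535nm after 2.5 h, time-zero read flagging artifacts. Enzyme (20nM final, pH 8.0 Tris) given 30 min RT with compound first; NEM defines full inhibition.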
GBA mod – modulators of human glucocerebrosidase; P04062; purified enzyme, resorufin glucoside fluorescence (screen aimed at inhibitors), 20 min; 1.1% of 48,000 active; Potency, µM; in the data active means potency below about 15 µM; inconclusive means mostly about 16 µM to 33 µM;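 further: potency means the concentration at half of the fitted maximal effect; the screen sought inhibitors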
Target sequence (P04062 whole entry, looked up): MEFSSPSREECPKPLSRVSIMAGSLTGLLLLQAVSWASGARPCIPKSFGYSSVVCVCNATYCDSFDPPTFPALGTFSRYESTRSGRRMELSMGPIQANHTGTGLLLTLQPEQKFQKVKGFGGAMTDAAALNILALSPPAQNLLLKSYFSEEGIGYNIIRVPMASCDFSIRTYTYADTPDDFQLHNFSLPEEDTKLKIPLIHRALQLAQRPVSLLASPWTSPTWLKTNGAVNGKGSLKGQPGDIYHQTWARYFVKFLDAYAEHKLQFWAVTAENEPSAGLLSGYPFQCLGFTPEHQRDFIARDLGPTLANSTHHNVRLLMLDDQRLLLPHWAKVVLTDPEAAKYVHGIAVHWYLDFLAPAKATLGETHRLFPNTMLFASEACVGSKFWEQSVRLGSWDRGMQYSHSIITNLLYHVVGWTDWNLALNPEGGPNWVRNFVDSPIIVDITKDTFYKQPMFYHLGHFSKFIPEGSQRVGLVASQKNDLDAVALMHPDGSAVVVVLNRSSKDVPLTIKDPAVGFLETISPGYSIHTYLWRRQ
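Compounds titrated against 0.2 nM normal enzyme, 30 uM resorufin beta-D-glucopyranoside substrate, citrate/phosphate buffer with taurocholate and tween-20, pH 5.9. Reaction ran 20 min at room temperature; fluorescence (Ex 548/Em 600) gave AC50.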
GFP derepression – derepresses silenced GFP locus in mouse C127i cells. mouse C127i GFP locus derepression, cytometry, 30 h. Potency, µM (series often up to 46.1 µM), for inactives: top-dose GFP derepression (activation). 0.09% of 68,000 active. AID 597; further: % of control where 0% means no effect
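Murine C127i mammary cells carrying a silenced, stably integrated CMV-driven GFP reporter were treated with compound for 30 hours at 37 C. After PBS washes, GFP-positive cells were counted by laser-scanning microplate cytometry.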
Hsp90 Hop PPI – changes Hsp90-Hop TPR2A binding signal, up or down | AlphaScreen TPR2A-His6 binding biotin-Hsp90 C-terminal peptide | 0.44% of 71,000 active | Potency, µM (top dose mostly 57 µM), without a hit: top-dose activity change, negative = inhibition | AID 595; active means well fitted curve in either direction with a large enough effect; inconclusive means small, poorly fitted or top-dose-only effect, or another doubt; further: potency means the concentration at half of the fitted maximal effect; on the % scale 0 is the no-effect control and ±100 the full control effect
The depositor's hits bear a star; ! = not confirmed by another sample; [ ] = another dose, or the depositor's remark. The list is not random: actives were taken first. Their share in the collection is about 1.1%. Unless noted, the call rests on the fitted dose curve; in most records, active means well fitted curve in the direction sought with a large enough effect; inconclusive means small, poorly fitted or top-dose-only effect, or another doubt; inactive means no such curve, though single readings can be large; an effect the other way counts as inactive or inconclusive.

COc1cc(/C=C/C(=O)/C=C(O)/C=C/c2ccc(O)c(OC)c2)ccc1O was read as USP2a inh 10µM*.
`COCCNC(=O)c1ccc(NS(=O)(=O)c2cc(C)ccc2C)cc1` gave HBB splicing -0.3%, UbGFP stabilizer 1.2%, USP2a inh -2.4%, GBA mod 7.13*, GFP derepression -4.6% and Hsp90 Hop PPI -4.1%.
Screening COc1ccc(NS(=O)(=O)c2cc(C)ccc2C)cc1 returned HBB splicing 0.0%[57.5 µM], UbGFP stabilizer 2.0%, USP2a inh 1.6%, GFP derepression -1.9% and Hsp90 Hop PPI 2.2%.
COc1ccc2oc(=O)c(NC(=O)C3CCCCC3)cc2c1 was read as HBB splicing -0.2%, UbGFP stabilizer 5.3%, USP2a inh 5.7%, GBA mod 5.23*, GFP derepression 1.0% and Hsp90 Hop PPI 6.9%.
Screening CC(=NCCCn1ccnc1)C1=C(O)c2ccccc2C1=O returned HBB splicing inconclusive, UbGFP stabilizer -4.0%, USP2a inh -2.1%, GBA mod >76.9, GFP derepression -1.2% and Hsp90 Hop PPI 12.6µM*.
Cc1sc2nc(SCC(=O)NCc3ccco3)n(-c3ccccc3)c(=O)c2c1C was read as UbGFP stabilizer -0.7%, USP2a inh 26.8%, GBA mod >76.9, GFP derepression 13.5% and Hsp90 Hop PPI -0.7%.
CC1=C(C#N)C(c2ccoc2)C(C(=O)OCc2ccccc2)=C(N)S1 (stereo not drawn) was read as HBB splicing 2.4%, UbGFP stabilizer 12.3%, USP2a inh 6.5%, GBA mod 12*, GFP derepression -3.9% and Hsp90 Hop PPI -11.0%.
CC(C)Oc1ccc(C2CNC(=O)C2)cc1 (stereo not drawn) was read as HBB splicing 1.2%, UbGFP stabilizer 10.4% and Hsp90 Hop PPI -4.2%.
COc1ccc2nc(N3CCCC3)c(C#N)cc2c1 was read as UbGFP stabilizer 3.7%, USP2a inh 20.7%, GBA mod >76.9, GFP derepression 10.5% and Hsp90 Hop PPI 25.1µM*.
`CCN1CCN(c2ccc(NC(=O)c3cccc4ncccc34)cc2)CC1` gave HBB splicing -1.6%, UbGFP stabilizer -4.9%, USP2a inh 2.7%, GBA mod 8.72*, GFP derepression 0.0% and Hsp90 Hop PPI 1.3%.
O=C(O)[C@H]1[C@H](C(=O)O)[C@H](C(=O)O)C[C@@H]1C(=O)O was read as HBB splicing 2.3%[9.22 µM], UbGFP stabilizer -3.8%[9.17 µM], GFP derepression 2.3%[9.22 µM] and Hsp90 Hop PPI -1.0%[11 µM].
O=C(Nc1cccc(Cl)c1)N(CCCN1CCOCC1)Cc1ccccc1F was read as HBB splicing -2.0%[57.5 µM], UbGFP stabilizer -0.9%, USP2a inh 24.4%, GBA mod 11.4*, GFP derepression 1.6% and Hsp90 Hop PPI 1.4%.
For COc1ccc(-c2nc3cnc(N(C)C)nc3n(C[C@H]3CCCO3)c2=O)cc1 the results were HBB splicing 1.1%, UbGFP stabilizer -0.9%, USP2a inh 50.0%, GFP derepression -7.1%[9.22 µM] and Hsp90 Hop PPI 4.5%.
For O=C(O)C1Nc2c(O)cccc2C2C=CCC12 (stereo not drawn) the results were HBB splicing 2.8%[57.5 µM], UbGFP stabilizer 2.8%, USP2a inh -20.9%, GFP derepression 0.0% and Hsp90 Hop PPI 25.1µM*.
`COc1ccc(-c2ccc(-c3noc(-c4ccco4)n3)c(OC)n2)cc1` gave HBB splicing 5.1%, UbGFP stabilizer 3.2%, USP2a inh 43.0%, GBA mod 7.68*, GFP derepression 28.4% and Hsp90 Hop PPI -0.2%.
O=C(O)CCC(=O)OC[C@@H](NC(=O)C(Cl)Cl)C(O)c1ccc([N+](=O)[O-])cc1 (stereo partly drawn) was read as USP2a inh 2.9%.
`O=C(O)[C@H](/C=C\c1ccccc1)c1ccccc1` gave HBB splicing 0.5%[9.22 µM], UbGFP stabilizer 9.2%[9.17 µM], GFP derepression -2.2%[9.22 µM] and Hsp90 Hop PPI -2.1%[11 µM].
O=C(Oc1cccc2c(O)cccc12)c1ccccc1 was read as UbGFP stabilizer -2.0%, USP2a inh 12.6µM*, GBA mod >76.9, GFP derepression 1.3% and Hsp90 Hop PPI -3.0%.
Screening CN(C)c1ccc(C2(c3ccc(N(C)C)cc3)OC(=O)c3cc(N(C)C)ccc32)cc1 returned HBB splicing 0.5% and Hsp90 Hop PPI 2.51µM*.
CC(=O)OC[C@@H]1O[C@H](C/C=N\OC[C@@H](C)[C@H](OCc2ccccc2)C(C)C)C=C[C@@H]1OC(C)=O was read as HBB splicing 1.3%[9.22 µM].
Screening COc1ccc(C(=O)Nc2nccs2)cc1OC returned HBB splicing -1.3%, UbGFP stabilizer -3.3%, GFP derepression -0.4% and Hsp90 Hop PPI -3.5%.
`CC[C@@H](c1ccccc1)n1c(=O)n2n(c1=O)[C@H]1[C@H](O)[C@H]3O[C@@H]3/C(=N/OC[C@@H](O)COCc3ccco3)[C@@H]1CC2` gave HBB splicing -1.5%[9.22 µM].
For CCOC(=O)c1c(C)[nH]c(C(=O)CN2CCOCC2)c1C the results were HBB splicing -0.5%, UbGFP stabilizer -4.7%, USP2a inh -8.2%, GBA mod inactive, GFP derepression 4.7% and Hsp90 Hop PPI -0.6%.
`Clc1ccc(C(c2nnnn2C2CCCCC2)N(Cc2cccnc2)Cc2ccco2)cc1` (stereo not drawn) gave UbGFP stabilizer -5.6%, USP2a inh 109.0%, GBA mod 12.8*, GFP derepression 3.8% and Hsp90 Hop PPI -0.7%.
For Cc1ccc(N[C@H](c2ccccc2)c2ccc3cccnc3c2O)cc1 the results were HBB splicing 1.2%[9.22 µM], UbGFP stabilizer -0.3%[9.17 µM], GFP derepression 3.4%[9.22 µM] and Hsp90 Hop PPI -20.1%[11 µM].
For COc1ccc(-c2nc3cnc(Nc4cccc(OC)c4)nc3n(CCC#N)c2=O)cc1 the results were HBB splicing inconclusive, UbGFP stabilizer inconclusive, USP2a inh 112.6%, GFP derepression 5.0%[9.22 µM] and Hsp90 Hop PPI -3.8%.
`COc1ccc2nc(SCC(=O)N3CCCCCC3)c(C#N)cc2c1` gave UbGFP stabilizer 2.6%, USP2a inh 20.6%, GBA mod >76.9, GFP derepression 3.5% and Hsp90 Hop PPI 5.7%.
For Cc1cc(NC(=O)Nc2cccc(C(F)(F)F)c2)no1 the results were HBB splicing 1.4%, UbGFP stabilizer inconclusive, USP2a inh 5.6%, GFP derepression -2.9% and Hsp90 Hop PPI 0.9%.
Clc1cc(Cl)cc(Cl)c1 was read as HBB splicing -0.8% and Hsp90 Hop PPI -1.5%.
